# The full data set covers some 7,900 targets. This sample favours those with a hit. About 0.6% of all pairs of compound and target were hits. A number with no mark means an inactive call.
# Assays:
# Assay in all cases: log2 fold change, soluble protein after heating vs DMSO (PISA); higher = thermal stabilisation; K562 cells, 10 uM, 30 min; active = over 0.2 and 3.5 SD of the protein, either way, in both replicates (recomputed)
# erlotinib = compound: C#Cc1cccc(Nc2ncnc3cc(OCCOC)c(OCCOC)cc23)c1 [erlotinib]
# Procedure, shortened: (§1)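 K562 cells at 2×10^6 cells/mL were treated with 10 μM compound for 30 min. Aliquots were heated for 3 min across 48°C-58°C, pooled, and extracted in PBS with 0.5% NP-40 at 4°C; soluble protein was the supernatant after 21,000xg for 90 min. Soluble protein was quantified by TMTpro 16plex LC-MS/MS with channel sums equalised, and reported as log2 fold change in thermal stability against DMSO controls, with values from duplicates.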
# [1] = compound: C/C(=N\NC(=O)C1=CC(=CC=C1)S(=O)(=O)N2CCOCC2)/C3=C(C=CC(=C3)Cl)O
# Procedure, shortened: as §1
# [2] = compound: C1=CC(=C(C=C1Cl)C2=NC3=NC=CN=C3C(=N2)NC4=CC=NC=C4)F
# Procedure, shortened: as §1
# [3] = compound: C1=CC(=CC=C1C2=NC3=C(N2)C=C(C=C3)C(=O)N)OC4=CC=C(C=C4)Cl
# Procedure, shortened: as §1
# [4] = compound: C1=CC2=C(C=CC(=C2)/C=C\3/C(=O)NC(=NCC4=CC=CS4)S3)N=C1
# Procedure, shortened: as §1
# [5] = compound: C1=CC2=NC=CN=C2C=C1/C=C/3\C(=O)NC(=O)S3
# Procedure, shortened: as §1
# [6] = compound: C1=CC=C(C=C1)C2=NC(=C(N2)C3=CC=NC=C3)C4=CC(=C(C=C4)Cl)O
# Procedure, shortened: as §1
# [7] = compound: C1=CC=C2C(=C1)C3=NNC4=CC=CC(=C43)C2=O
# Procedure, shortened: as §1
# [8] = compound: C1CCN(C1)C(=O)NC2=CC=CC(=C2)NC3=NC=C(C(=N3)NCCC4=CN=CN4)Br
# Procedure, shortened: as §1
# [9] = compound: C1CN(CCC1(CC2=CC=C(C=C2)Cl)N)C3=NC=NC4=C3C=CN4
# Procedure, shortened: as §1
# IRAK-1-4 Inhibitor I = compound: C1COCCN1CCN2C3=CC=CC=C3N=C2NC(=O)C4=CC(=CC=C4)[N+](=O)[O-] [IRAK-1-4 Inhibitor I]
# Procedure, shortened: as §1
# ibrutinib = compound: C=CC(=O)N1CCC[C@@H](n2nc(-c3ccc(Oc4ccccc4)cc3)c3c(N)ncnc32)C1 [ibrutinib]
# Procedure, shortened: as §1
# [10] = compound: CC(=O)c1cnc2ccc(-c3cc(Cl)c(O)c(Cl)c3)nc2c1N[C@H]1CC[C@H](CN(C)C)CC1
# Procedure, shortened: as §1
# ralimetinib = compound: CC(C)(C)Cn1c(N)nc2ccc(-c3[nH]c(C(C)(C)C)nc3-c3ccc(F)cc3)nc21 [ralimetinib]
# Procedure, shortened: as §1
# [11] = compound: CC(C)(O)CC(=O)NCCn1ccc2ncnc(Nc3ccc(Oc4cccc(C(F)(F)F)c4)c(Cl)c3)c21
# Procedure, shortened: as §1
# [12] = compound: CC(C)C1=C2N=C(C=C(N2N=C1)NCC3=CC=CC=C3)NCCCCCCN
# Procedure, shortened: as §1
# [13] = compound: CC(C)C[C@@H](C=O)NC(=O)[C@H](CC(C)C)NC(=O)[C@H](CC(C)C)NC(=O)OCc1ccccc1
# Procedure, shortened: as §1
# pinometostat = compound: CC(C)N(C[C@H]1O[C@@H](n2cnc3c(N)ncnc32)[C@H](O)[C@@H]1O)[C@H]1C[C@@H](CCc2nc3cc(C(C)(C)C)ccc3[nH]2)C1 [pinometostat]
# Procedure, shortened: as §1
# [14] = compound: CC1=C(C(CC(=O)N1)C2=CC=C(C=C2)C(F)(F)F)C(=O)NC3=C(C=C4C(=C3)C=NN4)F
# Procedure, shortened: as §1
# [15] = compound: CC1=C(C2=C(C=C1)C(=O)C3=CC=CC=C3N2CCCN)C
# Procedure, shortened: as §1
# Chain of UniProt Q5SSJ5 (Q5SSJ5 whole entry, looked up): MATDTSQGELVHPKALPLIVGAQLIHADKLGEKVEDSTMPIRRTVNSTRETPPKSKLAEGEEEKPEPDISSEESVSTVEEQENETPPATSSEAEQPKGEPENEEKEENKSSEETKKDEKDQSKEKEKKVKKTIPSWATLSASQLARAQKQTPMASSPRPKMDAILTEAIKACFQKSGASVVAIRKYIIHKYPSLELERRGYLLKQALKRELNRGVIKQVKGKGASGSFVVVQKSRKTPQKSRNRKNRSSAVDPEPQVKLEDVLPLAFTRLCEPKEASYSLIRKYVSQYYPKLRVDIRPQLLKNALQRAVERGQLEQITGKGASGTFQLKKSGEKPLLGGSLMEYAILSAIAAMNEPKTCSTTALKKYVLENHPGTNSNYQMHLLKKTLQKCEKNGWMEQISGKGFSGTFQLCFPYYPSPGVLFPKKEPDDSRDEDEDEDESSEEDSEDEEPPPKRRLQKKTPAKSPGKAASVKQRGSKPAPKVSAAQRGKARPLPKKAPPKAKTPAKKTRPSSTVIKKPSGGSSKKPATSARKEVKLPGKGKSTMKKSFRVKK
# Chain of UniProt P54803 (P54803 whole entry, looked up): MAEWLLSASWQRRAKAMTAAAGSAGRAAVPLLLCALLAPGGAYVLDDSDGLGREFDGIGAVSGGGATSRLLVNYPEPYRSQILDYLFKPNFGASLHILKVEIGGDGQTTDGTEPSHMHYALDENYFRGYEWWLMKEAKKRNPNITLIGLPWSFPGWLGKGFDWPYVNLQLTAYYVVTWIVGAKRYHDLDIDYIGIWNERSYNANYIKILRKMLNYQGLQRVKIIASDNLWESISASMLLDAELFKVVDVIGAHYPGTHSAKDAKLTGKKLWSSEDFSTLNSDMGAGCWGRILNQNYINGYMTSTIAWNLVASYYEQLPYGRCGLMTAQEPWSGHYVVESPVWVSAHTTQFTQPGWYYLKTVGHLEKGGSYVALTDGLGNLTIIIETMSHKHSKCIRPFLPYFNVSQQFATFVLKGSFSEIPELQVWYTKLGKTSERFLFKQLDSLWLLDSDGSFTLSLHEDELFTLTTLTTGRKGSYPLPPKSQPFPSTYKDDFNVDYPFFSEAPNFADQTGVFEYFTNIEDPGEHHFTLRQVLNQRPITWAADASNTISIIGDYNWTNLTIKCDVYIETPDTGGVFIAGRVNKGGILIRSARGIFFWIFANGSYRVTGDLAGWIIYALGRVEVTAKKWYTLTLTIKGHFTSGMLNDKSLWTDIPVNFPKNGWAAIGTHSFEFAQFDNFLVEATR
# Chain of UniProt Q04446 (Q04446 whole entry, looked up): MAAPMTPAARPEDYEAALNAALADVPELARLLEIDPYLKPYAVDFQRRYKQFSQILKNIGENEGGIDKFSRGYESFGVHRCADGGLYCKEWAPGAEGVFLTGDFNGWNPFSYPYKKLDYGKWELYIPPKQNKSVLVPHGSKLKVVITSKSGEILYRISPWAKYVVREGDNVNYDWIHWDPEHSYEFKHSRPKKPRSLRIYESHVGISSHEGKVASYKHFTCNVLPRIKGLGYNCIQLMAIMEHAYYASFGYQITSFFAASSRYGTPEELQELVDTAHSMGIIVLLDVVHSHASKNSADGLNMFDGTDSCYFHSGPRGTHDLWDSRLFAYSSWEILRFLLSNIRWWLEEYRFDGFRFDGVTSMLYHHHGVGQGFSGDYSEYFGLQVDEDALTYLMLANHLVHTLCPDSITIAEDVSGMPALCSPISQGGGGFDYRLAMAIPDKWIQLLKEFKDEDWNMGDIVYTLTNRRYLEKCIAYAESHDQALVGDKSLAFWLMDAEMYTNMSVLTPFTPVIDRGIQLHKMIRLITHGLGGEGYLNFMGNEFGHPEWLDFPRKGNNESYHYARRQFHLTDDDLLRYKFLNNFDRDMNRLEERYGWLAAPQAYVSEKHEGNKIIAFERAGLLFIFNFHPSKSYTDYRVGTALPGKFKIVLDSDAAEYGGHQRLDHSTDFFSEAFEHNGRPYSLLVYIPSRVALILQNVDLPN
# Chain of UniProt P05362 (P05362 whole entry, looked up): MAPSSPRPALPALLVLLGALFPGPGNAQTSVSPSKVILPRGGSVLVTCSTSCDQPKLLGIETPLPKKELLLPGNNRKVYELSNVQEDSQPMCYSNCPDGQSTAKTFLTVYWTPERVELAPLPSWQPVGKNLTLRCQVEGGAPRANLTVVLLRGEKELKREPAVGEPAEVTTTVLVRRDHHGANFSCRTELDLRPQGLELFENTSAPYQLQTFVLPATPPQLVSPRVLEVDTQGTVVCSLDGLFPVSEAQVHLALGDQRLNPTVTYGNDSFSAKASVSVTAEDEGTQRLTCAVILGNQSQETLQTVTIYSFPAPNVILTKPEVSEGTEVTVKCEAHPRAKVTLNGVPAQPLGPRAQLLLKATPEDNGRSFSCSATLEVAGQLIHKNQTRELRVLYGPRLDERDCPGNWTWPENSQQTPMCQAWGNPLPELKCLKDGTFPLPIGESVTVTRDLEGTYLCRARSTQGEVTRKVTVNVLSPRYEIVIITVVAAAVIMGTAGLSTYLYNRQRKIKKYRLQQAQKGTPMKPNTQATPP
# Chain of UniProt P15586 (P15586 whole entry, looked up): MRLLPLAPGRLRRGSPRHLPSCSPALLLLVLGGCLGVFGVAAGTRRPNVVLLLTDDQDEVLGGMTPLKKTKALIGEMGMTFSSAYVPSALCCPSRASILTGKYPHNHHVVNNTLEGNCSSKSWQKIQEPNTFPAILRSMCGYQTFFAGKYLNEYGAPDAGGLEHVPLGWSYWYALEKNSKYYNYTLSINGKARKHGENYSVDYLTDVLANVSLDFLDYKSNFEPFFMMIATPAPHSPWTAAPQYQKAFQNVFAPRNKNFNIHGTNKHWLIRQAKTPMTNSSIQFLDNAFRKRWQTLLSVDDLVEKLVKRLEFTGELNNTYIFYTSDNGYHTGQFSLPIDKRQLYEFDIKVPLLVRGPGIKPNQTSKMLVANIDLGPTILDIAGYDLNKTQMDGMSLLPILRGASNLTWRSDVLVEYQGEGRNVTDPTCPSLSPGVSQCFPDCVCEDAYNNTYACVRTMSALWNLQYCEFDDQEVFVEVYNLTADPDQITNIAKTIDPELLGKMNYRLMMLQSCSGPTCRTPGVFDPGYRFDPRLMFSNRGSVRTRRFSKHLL
# Chain of UniProt Q53T59 (Q53T59 whole entry, looked up): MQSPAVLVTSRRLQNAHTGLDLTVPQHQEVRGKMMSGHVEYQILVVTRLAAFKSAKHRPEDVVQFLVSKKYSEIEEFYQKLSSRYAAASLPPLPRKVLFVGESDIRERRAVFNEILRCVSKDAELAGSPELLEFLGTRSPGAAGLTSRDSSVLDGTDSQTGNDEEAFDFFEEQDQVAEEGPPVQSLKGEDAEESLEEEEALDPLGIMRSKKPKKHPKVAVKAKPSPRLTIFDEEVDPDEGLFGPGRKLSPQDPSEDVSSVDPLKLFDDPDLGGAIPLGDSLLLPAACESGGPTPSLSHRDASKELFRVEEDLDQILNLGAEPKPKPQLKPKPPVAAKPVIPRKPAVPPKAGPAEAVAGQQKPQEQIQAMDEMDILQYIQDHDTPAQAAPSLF
# Chain of UniProt O00165 (O00165 whole entry, looked up): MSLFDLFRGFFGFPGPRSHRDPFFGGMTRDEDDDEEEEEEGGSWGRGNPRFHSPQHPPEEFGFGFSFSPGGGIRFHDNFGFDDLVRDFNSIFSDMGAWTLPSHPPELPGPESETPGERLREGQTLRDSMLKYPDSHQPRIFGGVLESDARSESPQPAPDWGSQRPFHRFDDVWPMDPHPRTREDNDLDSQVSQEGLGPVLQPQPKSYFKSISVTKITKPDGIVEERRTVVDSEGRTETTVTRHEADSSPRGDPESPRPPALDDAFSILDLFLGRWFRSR
# Chain of UniProt Q9Y5Q8 (Q9Y5Q8 whole entry, looked up): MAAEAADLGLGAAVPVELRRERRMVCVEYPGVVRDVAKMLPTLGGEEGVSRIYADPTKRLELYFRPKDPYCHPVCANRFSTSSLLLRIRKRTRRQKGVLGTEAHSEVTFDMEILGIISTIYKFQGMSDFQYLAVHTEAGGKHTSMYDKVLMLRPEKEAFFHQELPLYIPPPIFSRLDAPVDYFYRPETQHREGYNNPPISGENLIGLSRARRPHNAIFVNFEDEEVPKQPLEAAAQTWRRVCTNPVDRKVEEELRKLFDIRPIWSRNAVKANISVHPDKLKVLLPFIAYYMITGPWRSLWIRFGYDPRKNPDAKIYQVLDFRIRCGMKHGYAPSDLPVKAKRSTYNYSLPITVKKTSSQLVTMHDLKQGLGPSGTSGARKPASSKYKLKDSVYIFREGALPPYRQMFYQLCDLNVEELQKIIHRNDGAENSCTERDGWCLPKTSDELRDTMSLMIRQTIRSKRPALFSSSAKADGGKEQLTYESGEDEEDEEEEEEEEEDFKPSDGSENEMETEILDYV
# Chain of UniProt P15260 (P15260 whole entry, looked up): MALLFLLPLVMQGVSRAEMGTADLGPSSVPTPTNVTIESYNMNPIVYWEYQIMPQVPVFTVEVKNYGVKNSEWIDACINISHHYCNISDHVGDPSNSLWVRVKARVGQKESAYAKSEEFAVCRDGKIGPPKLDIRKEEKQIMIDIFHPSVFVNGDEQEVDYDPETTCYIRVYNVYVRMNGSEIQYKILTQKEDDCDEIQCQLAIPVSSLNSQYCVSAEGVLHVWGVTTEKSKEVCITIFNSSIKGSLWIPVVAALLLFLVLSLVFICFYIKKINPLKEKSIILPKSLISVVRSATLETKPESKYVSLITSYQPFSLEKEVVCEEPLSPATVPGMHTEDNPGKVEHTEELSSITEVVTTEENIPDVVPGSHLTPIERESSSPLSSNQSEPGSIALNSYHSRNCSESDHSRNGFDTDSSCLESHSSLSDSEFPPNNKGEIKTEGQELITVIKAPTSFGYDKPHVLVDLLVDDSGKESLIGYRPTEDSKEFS
# Chain of UniProt Q9H4G4 (Q9H4G4 whole entry, looked up): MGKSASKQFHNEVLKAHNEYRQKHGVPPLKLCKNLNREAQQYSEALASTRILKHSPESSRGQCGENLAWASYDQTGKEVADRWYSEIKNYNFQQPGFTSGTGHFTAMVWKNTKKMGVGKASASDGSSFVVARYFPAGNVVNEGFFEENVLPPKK
Target,log2 fold change (erlotinib),log2 fold change [1],log2 fold change [2],log2 fold change [3],log2 fold change [4],log2 fold change [5],log2 fold change [6],log2 fold change [7],log2 fold change [8],log2 fold change [9],log2 fold change (IRAK-1-4 Inhibitor I),log2 fold change (ibrutinib),log2 fold change [10],log2 fold change (ralimetinib),log2 fold change [11],log2 fold change [12],log2 fold change [13],log2 fold change (pinometostat),log2 fold change [14],log2 fold change [15]
FKBP3 (UniProt Q00688),-0.001,0.014,0.061,-0.012,0.013,-0.004,-0.028,-0.001,-0.007,-0.017,0.01,0.009,0.016,0.001,-0.028,0.023,-0.014,-0.057,-0.033,-0.004
GOLPH3 (UniProt Q9H4A6),0.008,0.073,0.104,-0.014,0.011,0.008,0.051,-0.007,-0.101,0.043,0.033,-0.035,-0.023,-0.005,-0.031,0.31 (active),-0.005,-0.013,0,-0.028
GTF3C5 isoform 3 (UniProt Q9Y5Q8),0.085,0.293,-0.078,-0.049,-0.413 (active),-0.056,-0.089,0.079,-0.067,-0.038,-0.028,0.046,0.047,0.01,-0.025,-0.293,0.083,0.109,0.147,-0.171
HAX1 (UniProt O00165),0.07,-0.006,-0.024,-0.014,0.087,0.008,0.06,0.156,0.027,-0.078,-0.017,-0.036,-0.07,0.026,-0.156,-0.498 (active),0.045,0.107,0.047,0.065
HDDC2 (UniProt Q7Z4H3),-0.014,0.059,0.039,0.018,-0.072,0.034,0.292 (active),0.024,-0.039,0.076,0.04,0,0.052,0.085,0.003,0.074,0,-0.076,-0.006,-0.007
GLIPR2 (UniProt Q9H4G4),0.039,0.054,-0.035,0.15,0.023,-0.019,-0.062,-0.028,0.045,-0.058,0.038,-0.047,-0.01,0.04,0.06,-0.35 (active),0.012,0.03,,0.061
HNRNPC isoform 2 (UniProt P07910),0.093,-0.349,-0.682,0.204,0.025,0.188,-0.172,-0.164,0.087,-0.385,-0.332,0.043,-0.365,0.106,0.195,-0.197,0.281,0.238,-0.01,-0.629
ICAM1 (UniProt P05362),0.008,0.008,0.015,0.018,-0.005,-0.033,-0.01,-0.004,-0.047,0.073,0.056,0.042,-0.039,-0.02,0.002,0.157,-0.001,-0.009,-0.028,0.045
GNS (UniProt P15586),-0.033,-0.003,0.005,0.004,0.028,0.026,0.03,-0.04,0.023,0.061,0.023,-0.011,0.011,-0.04,0.065,-0.079,0.025,-0.025,-0.017,-0.01
HS1BP3 (UniProt Q53T59),0.008,0.042,0,-0.073,0.147,-0.008,-0.032,-0.03,,,0.004,-0.029,-0.117,0.038,-0.059,-0.038,0.086,-0.002,0.004,
GTF2A1 (UniProt P52655),-0.011,-0.052,0.001,-0.011,-0.094,0.034,-0.021,-0.029,-0.024,0.036,0.068,0.03,0.013,-0.142,-0.106,0.022,-0.06,0.035,0.014,-0.415 (active)
FIBP (UniProt O43427),0.023,0.088,0.011,-0.002,0.107,-0.023,-0.032,0.011,-0.144,0.125,0.026,0.019,-0.146,0.041,-0.143,0.018,0.065,0.075,,-0.039
GBE1 (UniProt Q04446),0.008,0.135,0.037,-0.057,0.158,-0.019,-0.058,-0.03,-0.061,-0.108,-0.241,-0.026,-0.102,0.051,-0.074,-0.23,0.027,0.186,,0.04
HP1BP3 (UniProt Q5SSJ5),0.071,-0.035,-0.04,0.028,0.069,0.064,-0.013,-0.044,0.027,-0.155,-0.097,0.003,0.051,0.089,-0.013,-0.031,0.063,0.092,-0.139,-0.387 (active)
GALC (UniProt P54803),-0.023,-0.002,-0.051,0.041,0.009,0.028,-0.017,-0.011,-0.032,0.08,0.053,0.017,0.016,-0.012,0.041,-0.122,0.05,0.067,0.035,-0.003
IFNGR1 (UniProt P15260),0.256,0.003,0.156,-0.208,-0.033,-0.033,-0.066,-0.035,0.048,0.247,,0.224,-0.086,-0.017,-0.067,0.199,0.14,,0.054,-0.093

# Source: the supplement of paper PMC10849652
